Assay outcomes deposited in PubChem BioAssay by National Center for Advancing Translational Sciences (NCATS).
A selection: hits, their analogues and other compounds. The true share with any hit is near 6.7%.
KB-3-1 tox = kills parental KB-3-1 adenocarcinoma cells; 400,000 tested, 1.4% active; Potency, µM (series often up to 46.1 µM), actives largely listed as cytotoxic; KB-3-1 viability, CellTiter-Glo ATP luminescence, 72 h; AID 1347075; further: on the % scale 0 is the no-effect control and ±100 the full control effect; nearly all actives have a fitted effect of over 60% in size
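Using CellTiter-Glo luminescence, growth of non-resistant KB-3-1 adenocarcinoma cells is assessed 72 h after pin-tool compound addition at 37 °C. Normalized responses across the concentration series yield fitted curves.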
MCF10A rerep = induces DNA re-replication in MCF 10a normal breast cells; 350,000 tested, 2.9% active; Potency, µM (top dose mostly 46.1 µM), without a hit: at the highest dose activity, positive = re-replication, hits mostly activators; MCF 10A DNA re-replication, Hoechst nuclear intensity, 48 h; further: % of control where 0% means no effect; nearly all actives have a fitted effect of over 50% in size
PINK1 expr mod = PINK1 expression modulation. 410,000 tested, 0.2% active. Potency, µM (series often up to 76.6 µM), for inactives: at the top dose activation (PINK1 increase), hits mostly activators. PINK1 immunofluorescence, high-content cytometry, 24 h; active means well fitted activation curve with a large enough effect; inconclusive means small, poorly fitted or top-dose-only effect; cell line not stated here; further: % of control where 0% means no effect; nearly all actives have a fitted effect of over 65% in size
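Measures PINK1 amount and localization on or inside mitochondria by immunofluorescence. Stable cells get compounds at 5 concentrations for 24 hours before fixation and staining; CCCP controls included.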
SW480 rereplic = induces DNA re-replication in SW480 colon adenocarcinoma cells | SW480 DNA re-replication, Hoechst DNA content imaging, 48 h | Potency, µM (doses to about 46.1 µM), without a hit: top-dose re-replication activation, actives largely listed as activators | 340,000 tested, 1.8% active; further: % of control where 0% means no effect; nearly all actives have a fitted effect of over 55% in size
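Image-based read-out: total Hoechst fluorescence of nuclei (405 nm excitation, 500-530 nm emission), with hits raising the fraction of high-intensity nuclei. SW480 colon cells incubated 48 hr with compounds at 37 C.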
KB-V1 cytotox = kills drug-selected multidrug resistant KB-V1 cells; KB-V1 MDR cells viability, CellTiter-Glo, 72 h; Potency, µM (doses to about 46.1 µM), most hits filed as cytotoxic; 400,000 tested, 3.4% active; further: on the % scale 0 is the no-effect control and ±100 the full control effect; nearly all actives have a fitted effect of over 60% in size
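Cells of the MDR subline KB-V1 are plated, dosed with compound at multiple concentrations, and incubated 72 h at 37 degrees C; CellTiter-Glo is then added and luminescence read after 10 min.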
Active calls of the source: *; i = inactive; ? = inconclusive; / = no result given; [ ] = another dose, or the depositor's remark. Unless noted, the call rests on the fitted dose curve; in most records, active means well fitted curve in the direction sought with a large enough effect; inconclusive means small, poorly fitted or top-dose-only effect, or another doubt; inactive means no such curve, though single readings can be large; an effect the other way counts as inactive or inconclusive. Potency means the concentration at half of the fitted maximal effect.

SMILES | KB-3-1 tox | MCF10A rerep | PINK1 expr mod | SW480 rereplic | KB-V1 cytotox
C[C@H](CO)N1C[C@H](C)[C@@H](CN(C)Cc2ccc(-c3ccccc3)cc2)Oc2c(NC(=O)Cc3ccccc3)cccc2C1=O | i | ? | 0% | ? | ?
CC(C)Nc1ncnc2c1ncn2[C@H]1CN(Cc2cccs2)C[C@@H](CO)O1 | i | / | 0% | / | i
COc1cccc(NC(=O)CN(C)CC(=O)Nc2ccc(C)c(S(=O)(=O)N3CCOCC3)c2)c1 | i | -2% | 3% | 1% | ?
Cc1ccc(-c2csc(/C(C#N)=C/c3ccccc3Cl)n2)cc1 | / | / | 2% | / | /
Cc1ccc(CSc2nc3sc(C)c(C)c3c(=O)n2Cc2ccco2)cc1 | i | -1% | / | -12% | i
COc1ccc(NC(=O)CSc2nc3nc(C)c(Cc4ccccc4)c(C)n3n2)cc1OC | i | / | 2% | / | i
CCOC(=O)c1ccccc1NC(=O)CSc1nc2ccccc2c(=O)n1CCCN1CCOCC1 | i | 13µM* | 7% | ? | i
O=C(Nc1nc(-c2ccccc2)cs1)C1CCCN(S(=O)(=O)c2ccccc2)C1 (configuration not stated) | i | 8.2µM* | ? | ? | ?
CN(CC(=O)Nc1c(Cl)cccc1Cl)C(=O)c1cc(-c2cccs2)nn1-c1ccccc1 | i | ? | -1% | 0% | 4.1µM*
COc1ccc(-c2nc(N)nc(C)c2Oc2ccccc2Br)c(O)c1 | ? | 15µM* | -5% | ? | ?
CCOC(=O)CNC(c1ccccc1)c1cc(Br)ccc1NC(=O)CCN1CCOCC1 (configuration not stated) | i | 10µM* | 2% | 107% | ?
COc1ccccc1-n1cnc2cc(NCc3ccccc3O)ccc21 | ? | ? | 3% | ? | ?
COc1cc(CCC(=O)Nc2ccc(C)c(S(=O)(=O)N3CCCCCC3)c2)cc(OC)c1OC | 6.5µM* | 13% | 4% | -2% | 3.7µM*
CN(Cc1nc2ccccc2n1C)C(=O)c1ccco1 | i | 2% | 0% | 0% | i
CCc1cc(-c2[nH]ncc2-c2ccc([N+](=O)[O-])cc2)c(O)cc1OC | i | ? | 1% | 26% | i
CCc1cc(C(=O)N(CC)CC(=O)Nc2ccc(OC)cc2)sc1C | i | ? | 3% | 9% | 18µM*
Cc1ccc(-c2csc(/C(C#N)=C(\O)CCl)n2)cc1 | i | 16µM* | 2% | 6% | i
CCOc1ccccc1N(C)C(=O)c1cc2c(=O)n(CC)c3ccccc3c2s1 | ? | 3.7µM* | 7% | 18µM* | i
NC(N)=NCCCS(=O)(=O)Nc1ccc(Nc2c3ccccc3nc3cc([N+](=O)[O-])ccc23)cc1 | 15µM* | 3% | 10% | -1% | ?
CCOc1ccc(CNC(=O)c2cccc(NC(=O)C3=C(C)OCCS3)c2)cc1 | i | -4% | 0% | -5% | i
Cc1ccc(S(=O)(=O)NCC(=O)Nc2cccnc2)cc1C | i | -2% | 1% | -1% | i
CC(=O)N1c2ccc(S(=O)(=O)N3CCC(C(=O)Nc4ccc(C)cn4)CC3)cc2CC1C (configuration not stated) | 16µM* | -1% | 1% | -4% | i
CC(=O)N1CCCc2cc(S(=O)(=O)N3CCCC(C(=O)Nc4ccc(F)cc4F)C3)ccc21 (configuration not stated) | ? | / | -2% | / | ?
COc1ccc(OCC(CO)N2CCN(c3ccccc3)CC2)cc1 (configuration not stated) | i | 15% | 4% | -4% | i
Cc1sc2ccccc2[n+]1Cc1ccccc1 | i | / | / | / | i
